Measurements published in the supplement of paper PMC6522484.
± gives the standard deviation of the averaged measurements.

Legend:
[1] = system: DLD1; assay: cell viability (CellTiter-Glo) relative to plate median (fraction of plate median); higher = more viable cells; settings: 5 µM; treatment time 24 h; reporter: 7TFP
Procedure, shortened: (§1)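 Colorectal cancer cell lines stably transduced with lentiviral TCF/Wnt firefly luciferase reporters (7TFP or TCF4/Wnt) were seeded in 384-well plates. 24 h later they received library compounds at a final 5 µM for 24 h. Parallel plates were read for firefly luciferase or CellTiterGlo luminescence on a Tecan F500 reader. Each well's signal was normalised to the plate median (webcellHTS2, additive, no log transformation), and the mean of two independent replicates is reported.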

[2] = system: HCT116; assay: as above; settings: 5 µM; treatment time 24 h; reporter: TCF4/Wnt
Procedure, shortened: as §1

[3] = system: SW480; assay: as above; settings: 5 µM; treatment time 24 h; reporter: 7TFP
Procedure, shortened: as §1

[4] = system: DLD1; assay: TCF/Wnt firefly luciferase reporter signal relative to plate median (fraction of plate median); higher = higher Wnt reporter signal; settings: 5 µM; treatment time 24 h; reporter: 7TFP
Procedure, shortened: as §1

[5] = system: SW480; assay: as above; settings: 5 µM; treatment time 24 h; reporter: 7TFP
Procedure, shortened: as §1

SMILES	cell viability [1]	cell viability [2]	cell viability [3]	TCF/Wnt firefly luciferase reporter signal [4]	TCF/Wnt firefly luciferase reporter signal [5]
CCCCCC[C@H]1CC[C@@](O)([C@@](C)(O)C(=O)N[C@@H]2C(=O)N3NCCC[C@@H]3C(=O)N(O)[C@@H](COC)C(=O)NCC(=O)N3NCCC[C@H]3C(=O)N(O)[C@H](C)C(=O)O[C@H]2C)OC1C (stereo not given in full) [Diperamycin]	1.15 ± 0.099	1.23 ± 0.035	1.11 ± 0.099	1.06 ± 0.11	0.926 ± 0.0014
NC[C@H]1O[C@H](O[C@H]2[C@H](O)[C@@H](O[C@H]3O[C@H](CO)[C@@H](O)[C@H](N)[C@H]3O)[C@H](N)C[C@@H]2N)[C@H](N)C[C@@H]1O	0.854 ± 0.012	0.922 ± 0.073	0.998 ± 0.06	0.992 ± 0.0042	1.05 ± 0.076
COc1cc(C)c(C(=O)Oc2cc(C)c(C(=O)O)c(O)c2C)c(O)c1C=O	1.06 ± 0.014	0.9725 ± 0.0021	1.03 ± 0.014	1.06 ± 0.078	1.12 ± 0.085
NS(=O)(=O)c1cc2c(cc1C(F)(F)F)NCNS2(=O)=O	1.02 ± 0.17	1.09 ± 0.021	1.04 ± 0.057	1.12 ± 0.064	1.15 ± 0.092
COc1cc([S+](C)[O-])ccc1-c1nc2cccnc2[nH]1 (stereo not given)	0.968 ± 0.028	0.979 ± 0.058	0.953 ± 0.025	0.907 ± 0.22	0.794 ± 0.057
CC(=O)O[C@]1(C(C)=O)CC[C@H]2[C@@H]3C=C(C)C4=CC(=O)CC[C@]4(C)[C@H]3CC[C@@]21C	0.988 ± 0.088	0.971 ± 0.037	0.984 ± 0.037	1.03 ± 0.086	1 ± 0.04
C=CC(C1=CC(=O)C=CC1=O)c1ccccc1 (stereo not given)	0.965 ± 0.064	0.884 ± 0.098	0.943 ± 0.038	0.885 ± 0.022	0.984 ± 0.037
O=C1CN(/N=C/c2ccc([N+](=O)[O-])o2)C(=O)N1	1.03 ± 0.11	1.02 ± 0.037	0.949	0.954 ± 0.043	0.995 ± 0.12
CC[C@H](/C=C/[C@@H](C)[C@H]1CC[C@H]2[C@@H]3CC=C4C[C@@H](O)CC[C@]4(C)[C@H]3CC[C@]12C)C(C)C	1.04 ± 0.096	1.14 ± 0.14	1.03	1.05 ± 0.014	1 ± 0.066
S=P(N1CC1)(N1CC1)N1CC1	0.975 ± 0.036	0.928 ± 0.017	1.01 ± 0.03	0.975 ± 0.03	0.93 ± 0.021
CN(C)CCc1c[nH]c2ccc(Cn3cncn3)cc12	0.968 ± 0.011	1.09 ± 0.064	1.03 ± 0.042	1.09 ± 0.2	1.07 ± 0.099
CN(C)CCCC1(c2ccc(F)cc2)OCc2cc(C#N)ccc21 (stereo not given)	1.02 ± 0.044	1.01 ± 0.061	0.996 ± 0.048	0.964 ± 0.0014	1.01 ± 0.1
Cc1cc(=O)oc2cc(O)cc(O)c12	1.05 ± 0.042	1.11 ± 0.11	1 ± 0.053	0.888 ± 0.12	0.975 ± 0.12
CC(=O)O[C@@](C)(CCC=C(C)C)C1CC=C(C)CC1 (stereo not given in full)	0.974 ± 0.066	1.02 ± 0.021	0.993 ± 0.067	0.9845 ± 0.0021	1.08 ± 0.028
CC(=O)OCC(COC(C)=O)OC(C)=O	0.905 ± 0.08	0.962 ± 0.082	0.948 ± 0.0099	0.929 ± 0.079	1 ± 0.011
CCS(=O)(=O)CCn1c([N+](=O)[O-])cnc1C	0.965 ± 0.019	0.975 ± 0.014	1.01 ± 0.032	0.869 ± 0.0028	0.862 ± 0.059
O=c1cc(-c2ccc(O)cc2)oc2cc(O[C@@H]3O[C@H](CO)[C@@H](O)[C@H](O)[C@H]3O[C@@H]3OC[C@](O)(CO)[C@H]3O)cc(O)c12	0.959 ± 0.052	1.04 ± 0.057	1 ± 0.021	1.045 ± 0.0071	1.04 ± 0.057

SMILES	cell viability [1]	cell viability [2]	cell viability [3]	TCF/Wnt firefly luciferase reporter signal [4]	TCF/Wnt firefly luciferase reporter signal [5]
Cc1cc(=O)oc2c(O)c(O)ccc12	0.961 ± 0.17	0.943 ± 0.03	0.925 ± 0.044	0.869 ± 0.08	0.944 ± 0.0071
O=C1CCc2cc(OCCCCc3nnnn3C3CCCCC3)ccc2N1	0.979 ± 0.03	1.09 ± 0.028	1.035 ± 0.0071	1.03 ± 0.021	0.987 ± 0.075
CCN(CC)CCNC(=O)c1ccc(N)cc1	1 ± 0.083	0.988 ± 0.06	1.02 ± 0.055	1.045 ± 0.0071	1.08 ± 0.099
CC(=O)O[C@@H]1C[C@H]2C(C)(C)C(=O)C=C[C@]2(C)[C@H]2CC[C@@]3(C)[C@H](c4ccoc4)OC(=O)[C@H]4O[C@]43[C@@]21C	1.01 ± 0.025	1.07 ± 0.042	0.97 ± 0.018	1.19 ± 0.05	1.11 ± 0.028
CC12CCCC(O)(C1)C1CC(C)(C)C1CC2 (stereo not drawn) [beta-CARYOPHYLLENE ALCOHOL]	0.91 ± 0.072	1.12 ± 0.14	1 ± 0.04	1.1 ± 0.028	1.04 ± 0.028
CCOc1ccc2nc3cc(N)ccc3c(N)c2c1	1.02 ± 0.11	1.02 ± 0.074	0.999 ± 0.016	1.1 ± 0.085	0.925 ± 0.013
CN(C)CCN(Cc1ccccc1)c1ccccn1	0.9435 ± 0.0078	0.925 ± 0.13	1 ± 0.022	1 ± 0.25	1.03 ± 0.05
C=C1CCC2C(CC2(C)C)C(=O)CCC1O (stereo not given)	0.969 ± 0.037	0.962 ± 0.023	0.97 ± 0.0014	0.932 ± 0.025	0.9285 ± 0.0064
Cc1cc(-c2ncc(CC(=O)Nc3ccc(-c4cnccn4)cn3)cc2C)ccn1	0.974 ± 0.052	0.975 ± 0.032	0.914 ± 0.0028	0.921 ± 0.042	0.847 ± 0.21
CCC(C)(C)C(=O)O[C@H]1C[C@@H](C)C=C2C=C[C@H](C)[C@H](CC[C@@H]3C[C@@H](O)CC(=O)O3)[C@H]21	0.864 ± 0.23	0.8745 ± 0.005	0.99 ± 0.071	0.902 ± 0.34	0.827 ± 0.41
O=C(O)c1cc(O)c(O)c(O)c1	0.906 ± 0.059	0.955 ± 0.093	1 ± 0.08	1.11 ± 0.17	1.03 ± 0.17
CN(C)CCCN1c2ccccc2CCc2ccccc21	1.05 ± 0.1	0.989 ± 0.1	1.015 ± 0.0071	0.881 ± 0.012	0.913 ± 0.024
CCN1CCCC1CNC(=O)c1cc(S(N)(=O)=O)ccc1OC (stereo not given)	0.985 ± 0.064	0.954 ± 0.023	1.02 ± 0.071	1.06 ± 0.22	0.959 ± 0.072
NC(Cn1ccc(=O)c(O)c1)C(=O)O (stereo not given)	0.987 ± 0.076	0.8415 ± 0.00071	0.989 ± 0.044	0.85 ± 0.016	0.947 ± 0.12
CC(C)NNC(=O)c1ccncc1	1.02 ± 0.029	0.992 ± 0.054	1 ± 0.083	1.07 ± 0.042	1.01 ± 0.021
C[C@]12CC[C@@H](O)C[C@H]1CCc1ccccc12 [3alpha-HYDROXY-4,4-BISNOR-8,11,13-PODOCARPATRIENE]	1.03 ± 0.08	1.01 ± 0.27	1.03 ± 0.014	0.971 ± 0.022	1.15 ± 0.064
Nc1ccc(S(=O)(=O)O)cc1.Nc1ccc(S(=O)(=O)O)cc1.[Zn]	1.08 ± 0.18	1.01 ± 0.049	1.105 ± 0.0071	1.03 ± 0.12	1.015 ± 0.0071
